From PubChem BioAssay (NCI)
The panel holds about 79,000 compounds, 15% with a hit somewhere; the sample as a whole holds those more often. Active and inactive are the calls of the source. No stated cut-off is given here; in the data, active means growth inhibition above about 70%; inactive means the rest.

Test: NCI Yeast Anticancer Drug Screen. Data for the bub3 strain (AID 167)
Settings: S. cerevisiae bub3 mutant strain, at 5.0 µM (retest, dose inferred, filed as 0.5), active compounds read high
How it was run: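 Steps: expose the mutant yeast strain to compound; grow alongside vehicle-treated cultures; measure growth; express inhibition against the vehicle cultures.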

| Compound | growth inhibition |
| --- | --- |
| CC(CN(C)C)C(=O)/C=C/c1ccc(Cl)c(Cl)c1 (configuration not stated) | -16% (inactive) |
| CCCCCCNCCCNc1c2cc(OC)ccc2nc2cccc([N+](=O)[O-])c12 | -3% (inactive) |
| NC(=S)N1N=C2c3ccccc3CC[C@H]2[C@@H]1c1ccc(Cl)cc1 | 34% (inactive) |
| C/C(=N/NC(=S)Nc1ccccc1C)c1ccccn1 | -32% (inactive) |
| O=C1/C(=C/c2ccc(Cl)c(Cl)c2)CNC/C1=C\c1ccc(Cl)c(Cl)c1 | 20% (inactive) |
| CC(C)OP(=O)(OC(C)C)C(=NCCO)NNc1ccc([N+](=O)[O-])cc1 | 22% (inactive) |
| N#CCC(=O)N/N=C(\c1ccccc1)C(c1ccccc1)C1(O)C(=O)Nc2c(Cl)ccc(Cl)c21 (configuration not stated) | 8% (inactive) |
| CC(C)(CN1CCCCC1)C(=O)CC(SCCS(=O)(=O)O)c1ccccc1 (configuration not stated) | 19% (inactive) |
| COC1=CCC23C(=O)C=CC(=O)C2(C1)C(=O)c1ccccc1C3=O (configuration not stated) | 2% (inactive) |
| CCCCN(CCCC)c1ccc(N=Nc2ccc(S(=O)(=O)O)cc2)cc1 | -2% (inactive) |
| c1ccc2nc3c(nc2c1)sc1ccccc13 | -40% (inactive) |
| O=C1c2ccccc2-c2ccc(N=Cc3ccccc3)cc21 | 0% (inactive) |
| CNC(=S)N/N=C(/C)CCC/C(C)=N/NC(=S)NC | 70% (active) |
| Nc1ccc(/C=C/c2ccc3cccnc3c2)cc1 | 24% (inactive) |
| COc1ccc2c3c1OC(C)C31CC(=O)CCC1CC2 (configuration not stated) | 8% (inactive) |
| CCOC(=O)Nc1ccc(C)c(NC(=O)OCC)c1 | 35% (inactive) |
| CCN(CC)CCNc1ccc2nc(C)n3c4ccc(OC)cc4c(=O)c1c23 | -31% (inactive) |
| C[N+](C)([O-])CCCNc1c2ccccc2nc2cccc([N+](=O)[O-])c12 | 6% (inactive) |

| Compound | growth inhibition |
| --- | --- |
| O=C(c1cc(=O)c2ccc(O)cc2o1)c1ccc(Cl)cc1Cl | 23% (inactive) |
| CCCNC(=O)OCc1c(COC(=O)NCCC)c(-c2ccc(Cl)c(Cl)c2)n2c1CCC2 | 60% (inactive) |
| O=C(Cc1ccccc1)NN1C(=O)C(Cl)C1c1cc(Br)cc(Br)c1O (configuration not stated) | 98% (active) |
| CCOC(=O)C(Cc1c2ccccc2cc2ccccc12)(NC(C)=O)C(=O)OCC | 8% (inactive) |
| O=[N+]([O-])/C=C/c1cc2ccc3ccccc3c2[nH]1 | 50% (inactive) |
| Fc1ccc(Nc2ccc3ccccc3c2)cc1 | 0% (inactive) |
| O=S1(=O)CCC2=CC(C(F)(F)F)=CC(C(F)(F)F)=CN21 | 57% (inactive) |
| O=C(Cc1ccccc1)NNc1nc(NNC(=O)c2ccncc2)nc(Nc2ccc([N+](=O)[O-])cc2)n1 | 6% (inactive) |
| CCCCS/C(=C(/C#N)C(N)=O)c1cc2c([nH]1)CCCC2 | 4% (inactive) |
| O=C(O)c1ccccc1C(=O)OC1CCc2ccccc2C1 (configuration not stated) | -1% (inactive) |
| CCOC(=O)/C(=C\c1cccc(C)c1)C(C)=O | 55% (inactive) |
| NC(=S)N/N=C1\c2ccccc2CCC1CCC1(O)CCc2ccccc2C1=O (configuration not stated) | 17% (inactive) |
| Cc1cccc2c(Cl)c3cccc(C)c3nc12 | 0% (inactive) |
| CC(C)OC(=O)NNc1c(Cl)cc(Cl)cc1Cl | 36% (inactive) |
| Nc1ccc2c(c1)C(=O)c1c(F)cccc1-2 | -60% (inactive) |
| N#CSCC1COc2ccccc2O1 (configuration not stated) | 8% (inactive) |
| Cc1ccc(S(=O)(=O)NC(=O)C2C(=O)CC3(CCCCC3)CC2=O)cc1 | 20% (inactive) |
| CC1=NN(C(=O)c2ccccc2O)C(=O)/C1=C/c1ccco1 | 43% (inactive) |

Same assay, conditions: S. cerevisiae bub3 mutant strain, at 11.0 µM, active compounds read high

| Compound | growth inhibition |
| --- | --- |
| CC(CN(C)C)C(=O)/C=C/c1ccc(Cl)c(Cl)c1 (configuration not stated) | 16% (inactive) |
| CCCCCCNCCCNc1c2cc(OC)ccc2nc2cccc([N+](=O)[O-])c12 | -18% (inactive) |
| NC(=S)N1N=C2c3ccccc3CC[C@H]2[C@@H]1c1ccc(Cl)cc1 | 26% (inactive) |
| C/C(=N/NC(=S)Nc1ccccc1C)c1ccccn1 | 4% (inactive) |
| O=C1/C(=C/c2ccc(Cl)c(Cl)c2)CNC/C1=C\c1ccc(Cl)c(Cl)c1 | 13% (inactive) |
| CC(C)OP(=O)(OC(C)C)C(=NCCO)NNc1ccc([N+](=O)[O-])cc1 | 49% (inactive) |
| N#CCC(=O)N/N=C(\c1ccccc1)C(c1ccccc1)C1(O)C(=O)Nc2c(Cl)ccc(Cl)c21 (configuration not stated) | 11% (inactive) |
| CC(C)(CN1CCCCC1)C(=O)CC(SCCS(=O)(=O)O)c1ccccc1 (configuration not stated) | -1% (inactive) |
| COC1=CCC23C(=O)C=CC(=O)C2(C1)C(=O)c1ccccc1C3=O (configuration not stated) | -29% (inactive) |
| CCCCN(CCCC)c1ccc(N=Nc2ccc(S(=O)(=O)O)cc2)cc1 | 71% (active) |
| c1ccc2nc3c(nc2c1)sc1ccccc13 | 41% (inactive) |
| O=C1c2ccccc2-c2ccc(N=Cc3ccccc3)cc21 | -1% (inactive) |
| CNC(=S)N/N=C(/C)CCC/C(C)=N/NC(=S)NC | 65% (inactive) |
| Nc1ccc(/C=C/c2ccc3cccnc3c2)cc1 | 85% (active) |
| COc1ccc2c3c1OC(C)C31CC(=O)CCC1CC2 (configuration not stated) | -5% (inactive) |
| CCOC(=O)Nc1ccc(C)c(NC(=O)OCC)c1 | 7% (inactive) |
| CCN(CC)CCNc1ccc2nc(C)n3c4ccc(OC)cc4c(=O)c1c23 | -3% (inactive) |
| C[N+](C)([O-])CCCNc1c2ccccc2nc2cccc([N+](=O)[O-])c12 | 15% (inactive) |

| Compound | growth inhibition |
| --- | --- |
| O=C(c1cc(=O)c2ccc(O)cc2o1)c1ccc(Cl)cc1Cl | 46% (inactive) |
| CCCNC(=O)OCc1c(COC(=O)NCCC)c(-c2ccc(Cl)c(Cl)c2)n2c1CCC2 | -24% (inactive) |
| O=C(Cc1ccccc1)NN1C(=O)C(Cl)C1c1cc(Br)cc(Br)c1O (configuration not stated) | 94% (active) |
| CCOC(=O)C(Cc1c2ccccc2cc2ccccc12)(NC(C)=O)C(=O)OCC | -1% (inactive) |
| O=[N+]([O-])/C=C/c1cc2ccc3ccccc3c2[nH]1 | 58% (inactive) |
| Fc1ccc(Nc2ccc3ccccc3c2)cc1 | -6% (inactive) |
| O=S1(=O)CCC2=CC(C(F)(F)F)=CC(C(F)(F)F)=CN21 | 78% (active) |
| O=C(Cc1ccccc1)NNc1nc(NNC(=O)c2ccncc2)nc(Nc2ccc([N+](=O)[O-])cc2)n1 | 11% (inactive) |
| CCCCS/C(=C(/C#N)C(N)=O)c1cc2c([nH]1)CCCC2 | -30% (inactive) |
| O=C(O)c1ccccc1C(=O)OC1CCc2ccccc2C1 (configuration not stated) | -9% (inactive) |
| CCOC(=O)/C(=C\c1cccc(C)c1)C(C)=O | 89% (active) |
| NC(=S)N/N=C1\c2ccccc2CCC1CCC1(O)CCc2ccccc2C1=O (configuration not stated) | 34% (inactive) |
| Cc1cccc2c(Cl)c3cccc(C)c3nc12 | 2% (inactive) |
| CC(C)OC(=O)NNc1c(Cl)cc(Cl)cc1Cl | 58% (inactive) |
| Nc1ccc2c(c1)C(=O)c1c(F)cccc1-2 | 1% (inactive) |
| N#CSCC1COc2ccccc2O1 (configuration not stated) | -16% (inactive) |
| Cc1ccc(S(=O)(=O)NC(=O)C2C(=O)CC3(CCCCC3)CC2=O)cc1 | 5% (inactive) |
| CC1=NN(C(=O)c2ccccc2O)C(=O)/C1=C/c1ccco1 | 91% (active) |
